According to PubChem BioAssay AID1159580 (chemical genetic matrix, 2015):
Hit rate of the full screen: of about 5,500 compounds, about 2,000 (36%) were called active. Another 18% or so got no clear call; they are omitted. No stated cut-off is given here; in the data, active means normalized growth mostly below about 0.91 (no sharp cut-off); inconclusive means no clear call, values can overlap the other calls; inactive means mostly above about 0.92. This is one part of the list.

Test: chemical genetic growth profiling, strain panel (AID 1159580);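 further: tested at 20 µM; growth read once vehicle control cultures reached saturation at 30 °C; 1 = growth at the plate median or of vehicle wells; lower values mean less growth of the strain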
Settings: growth OD

Measured: normalized growth

Nc1c2c(nc3ccccc13)CCCC2O (stereo not drawn)
inactive: S. cerevisiae deletion strains, locus YJR066W, strain TOR1, active compounds read low 0.916 | S. cerevisiae deletion strains, locus YJR075W, strain HOC1, active compounds read low 0.987 | S. cerevisiae deletion strains, locus YKL009W, strain mrt4, active compounds read low 0.976 | S. cerevisiae deletion strains, locus YKL068W, active compounds read low 0.987 | S. cerevisiae deletion strains, locus YKL085W, strain MDH1 (second series), active compounds read low 0.991 | S. cerevisiae deletion strains, locus YKL085W, strain MDH1, active compounds read low 0.991 | S. cerevisiae deletion strains, locus YKL160W, strain elf1, active compounds read low 1.01 | S. cerevisiae deletion strains, locus YKL190W, strain CNB1, active compounds read low 1.01 | S. cerevisiae deletion strains, locus YKR001C, strain vps1, active compounds read low 0.989 | S. cerevisiae deletion strains, locus YKR026C, strain gcn3, active compounds read low 1.01 | S. cerevisiae deletion strains, locus YKR091W, strain srl3, active compounds read low 0.998 | S. cerevisiae deletion strains, locus YLL001W, strain dnm1, active compounds read low 0.983 | S. cerevisiae deletion strains, locus YLL026W, active compounds read low 0.996 | S. cerevisiae deletion strains, locus YLL041C, strain sdh2, active compounds read low 1.02 | S. cerevisiae deletion strains, locus YLR027C, strain aat2, active compounds read low 1.01 | S. cerevisiae deletion strains, locus YLR039C, strain RIC1, active compounds read low 1.01 | S. cerevisiae deletion strains, locus YLR058C, strain SHM2, active compounds read low 1.01 | S. cerevisiae deletion strains, locus YLR102C, strain apc9, active compounds read low 0.984 | S. cerevisiae deletion strains, locus YLR113W, strain HOG1, active compounds read low 1.03 | S. cerevisiae deletion strains, locus YLR221C, strain rsa3, active compounds read low 1.02 | S. cerevisiae deletion strains, locus YLR258W, strain gsy2, active compounds read low 0.996 | S. cerevisiae deletion strains, locus YLR262C, strain YPT6 (second series), active compounds read low 1.01 | S. cerevisiae deletion strains, locus YLR262C, strain YPT6, active compounds read low 0.963 | S. cerevisiae deletion strains, locus YLR268W, strain sec22, active compounds read low 0.966 | S. cerevisiae deletion strains, locus YLR320W, strain mms22, active compounds read low 1.01 | S. cerevisiae deletion strains, locus YLR330W, strain CHS5, active compounds read low 0.989 | S. cerevisiae deletion strains, locus YLR342W, strain FKS1 (second series), active compounds read low 1.01 | S. cerevisiae deletion strains, locus YLR342W, strain FKS1, active compounds read low 1.01 | S. cerevisiae deletion strains, locus YLR357W, strain rsc2, active compounds read low 0.975 | S. cerevisiae deletion strains, locus YLR370C, strain arc18, active compounds read low 1 | S. cerevisiae deletion strains, locus YLR371W, strain rom2, active compounds read low 0.98 | S. cerevisiae deletion strains, locus YLR384C, strain iki3, active compounds read low 1 | S. cerevisiae deletion strains, locus YLR418C, strain cdc73, active compounds read low 1.02 | S. cerevisiae deletion strains, locus YML016C, strain PPZ1, active compounds read low 1.01 | S. cerevisiae deletion strains, locus YML032C, strain rad52, active compounds read low 0.99 | S. cerevisiae deletion strains, locus YML120C, strain ndi1, active compounds read low 1.03 | S. cerevisiae deletion strains, locus YML124C, strain tub3, active compounds read low 0.998 | S. cerevisiae deletion strains, locus YMR058W, strain fet3, active compounds read low 1.02 | S. cerevisiae deletion strains, locus YMR078C, strain ctf18, active compounds read low 0.993 | S. cerevisiae deletion strains, locus YMR125W, strain sto1, active compounds read low 0.997 | S. cerevisiae deletion strains, locus YMR129W, active compounds read low 0.999 | S. cerevisiae deletion strains, locus YMR205C, strain PFK2, active compounds read low 0.996 | S. cerevisiae deletion strains, locus YMR223W, strain ubp8, active compounds read low 0.987 | S. cerevisiae deletion strains, locus YMR231W, strain pep5, active compounds read low 0.999 | S. cerevisiae deletion strains, locus YMR307W, strain GAS1, active compounds read low 1.08 | S. cerevisiae deletion strains, locus YNL067W, strain RPL9B, active compounds read low 1.01 | S. cerevisiae deletion strains, locus YNL071W, strain lat1, active compounds read low 1.01 | S. cerevisiae deletion strains, locus YNL128W, strain TEP1, active compounds read low 1.02 | S. cerevisiae deletion strains, locus YNL175C, strain NOP13, active compounds read low 1 | S. cerevisiae deletion strains, locus YNL183C, strain NPR1, active compounds read low 0.912 | S. cerevisiae deletion strains, locus YNL197C, strain WHI3, active compounds read low 0.968 | S. cerevisiae deletion strains, locus YNL209W, strain ssb2, active compounds read low 1.01 | S. cerevisiae deletion strains, locus YNL224C, strain SQS1, active compounds read low 1 | S. cerevisiae deletion strains, locus YNL233W, strain BNI4, active compounds read low 1.03 | S. cerevisiae deletion strains, locus YNL248C, strain rpa49, active compounds read low 0.992 | S. cerevisiae deletion strains, locus YNL250W, strain rad50, active compounds read low 1.01 | S. cerevisiae deletion strains, locus YNL271C, strain bni1, active compounds read low 0.981 | S. cerevisiae deletion strains, locus YNL298W, strain CLA4, active compounds read low 0.988 | S. cerevisiae deletion strains, locus YNL307C, strain MCK1, active compounds read low 0.993 | S. cerevisiae deletion strains, locus YNL322C, strain KRE1 (second series), active compounds read low 1.01 | S. cerevisiae deletion strains, locus YNR049C, strain mso1, active compounds read low 1.01 | S. cerevisiae deletion strains, locus YNR052C, strain pop2, active compounds read low 0.966 | S. cerevisiae deletion strains, locus YOL006C, strain TOP1, active compounds read low 1.13 | S. cerevisiae deletion strains, locus YOL012C, strain htz1 0.815 | S. cerevisiae deletion strains, locus YOL147C, strain pex11, active compounds read low 0.999 | S. cerevisiae deletion strains, locus YOR001W, strain rrp6, active compounds read low 1.03 | S. cerevisiae deletion strains, locus YOR061W, strain CKA2, active compounds read low 1.01 | S. cerevisiae deletion strains, locus YOR069W, strain VPS5, active compounds read low 1 | S. cerevisiae deletion strains, locus YOR070C, strain gyp1, active compounds read low 1.01 | S. cerevisiae deletion strains, locus YOR080W, strain dia2, active compounds read low 0.996 | S. cerevisiae deletion strains, locus YOR083W, strain WHI5 (second series), active compounds read low 0.986 | S. cerevisiae deletion strains, locus YOR083W, strain WHI5, active compounds read low 1.01 | S. cerevisiae deletion strains, locus YOR106W, strain vam3, active compounds read low 1 | S. cerevisiae deletion strains, locus YOR136W, strain idh2, active compounds read low 0.997 | S. cerevisiae deletion strains, locus YOR144C, strain elg1, active compounds read low 0.999 | S. cerevisiae deletion strains, locus YOR184W, strain ser1, active compounds read low 0.988 | S. cerevisiae deletion strains, locus YOR231W, strain MKK1, active compounds read low 0.977 | S. cerevisiae deletion strains, locus YOR265W, strain rbl2, active compounds read low 1 | S. cerevisiae deletion strains, locus YOR270C, strain vph1, active compounds read low 1.02 | S. cerevisiae deletion strains, locus YOR290C, strain snf2, active compounds read low 0.974 | S. cerevisiae deletion strains, locus YOR316C, strain cot1, active compounds read low 0.977 | S. cerevisiae deletion strains, locus YPL051W, strain arl3, active compounds read low 1.01 | S. cerevisiae deletion strains, locus YPL055C, strain LGE1, active compounds read low 1.06 | S. cerevisiae deletion strains, locus YPL078C, strain atp4, active compounds read low 1.01 | S. cerevisiae deletion strains, locus YPL106C, strain sse1, active compounds read low 1.01 | S. cerevisiae deletion strains, locus YPL240C, strain hsp82, active compounds read low 1.01 | S. cerevisiae deletion strains, locus YPL256C, strain CLN2, active compounds read low 0.962 | S. cerevisiae deletion strains, locus YPR119W, strain clb2, active compounds read low 0.976 | S. cerevisiae deletion strains, locus YPR141C, strain kar3, active compounds read low 0.982 | S. cerevisiae deletion strains, locus YPR163C, strain tif3, active compounds read low 0.973 | S. cerevisiae deletion strains, locus YPR167C, strain met16, active compounds read low 0.984 | S. cerevisiae deletion strains, strain wtn01, active compounds read low 0.993 | S. cerevisiae strains, strain wild type, active compounds read low 1.02
